Assay outcomes (PubChem BioAssay)
Mtb UGM inh = M. tuberculosis UGM enzyme inhibitors, primary screen, biochemical, fluorescence polarization, single point; UDP-galactopyranose mutase (Mycobacterium tuberculosis (strain ATCC 25618 / H37Rv)), …; purified UGM, fluorescence polarization probe displacement; inhibition, % at 10 µM; hit rate 0.06% among 320,000; AID 504406, 2011; in the data active means inhibition above about 10%, passing the limit was not always enough
BioA inh = M. tuberculosis BioA enzyme inhibitors, primary screen, biochemical, plate reader, single point, HTS; purified M. tuberculosis BioA enzyme; AID 602481, 2012; 7,8-diaminopelargonic acid synthase BioA (Mycobacterium tuberculosis); inhibition, % at 9.99 µM; hit rate 0.096% among 360,000; in the data active means inhibition above about 40%
Rv3671c inh = Rv3671c serine protease inhibitors, primary screen, biochemical, fluorescence polarization, M. tuberculosis H37Rv. P9WHR9. inhibition, % at 5.96 µM. hit rate 0.048% among 320,000. AID 2606, 2010; in the data active means inhibition above about 38%;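 further: extracellular domain of Rv3671c used as enzyme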
FadD28 FP inh = inhibitors of FadD28 bisubstrate probe binding, primary screen, biochemical, fluorescence polarization, single point; inhibition, % at 12.5 µM; hit rate 0.22% among 360,000; AID 588549, 2011; in the data active means inhibition above about 8.5%, passing the limit was not always enough
RecA splice inh = Mtb RecA intein splicing inhibitors, primary screen, biochemical, fluorescence, HTS; AID 2221, 2009; cell-free RecA intein splicing; inhibition, % (test concentration not listed); Protein RecA (Mycobacterium tuberculosis (strain ATCC 25618 / H37Rv)), P9WHJ3; hit rate 0.75% among 290,000; in the data active means inhibition above about 30%
TcdB inh = TcdB glycohydrolase inhibitors, primary screen, biochemical, single point, plate reader | hit rate 0.24% among 350,000 | inhibition, % at 9.99 µM | AID 652162, 2013 | TcdB glycohydrolase enzymatic assay; in the data active means inhibition above about 10%
GFP chromo cs = counter-screen: blocks GFP chromophore formation, dose response, counter-screen, biochemical, fluorescence, homogeneous | cell-free GFP chromophore formation | shares compounds with RecA splice inh | hit rate 83% among 2,100 | EC50, µM; call rule not given here
Large screens that a line does not name were inactive (follow-up assays come after a bar, where shown). In the library only some 0.97% were active in any assay of this set; here they are far more common.

CCOc1ccc(-n2c(C)cc(C(=O)CCl)c2C)cc1	RecA splice inh 48.3 (no result: BioA inh) | GFP chromo cs 27.9
COC1=C(Nc2ccc(O)cc2)C(=O)c2ccccc2C1=O	RecA splice inh 58 (no result: BioA inh) | GFP chromo cs 13
Cc1ccc(C)n1-c1ccc(C(=O)O)cc1	none (no result: BioA inh, FadD28 FP inh, TcdB inh)
C[C@H]1CCCCO[C@@H](CN(C)Cc2ccc(C(=O)O)cc2)[C@@H](C)CN([C@@H](C)CO)C(=O)c2cc(NS(=O)(=O)c3ccccc3)ccc2O1	none (no result: Mtb UGM inh, Rv3671c inh, FadD28 FP inh, RecA splice inh, TcdB inh)
CCOC(=O)c1ccc(-n2[nH]c(-c3ccccc3)cc2=O)cc1	RecA splice inh 67 (no result: BioA inh, TcdB inh) | GFP chromo cs 3.3
O=c1[nH]c(Nc2ccccc2)cc2ccccc12	RecA splice inh 64 (no result: BioA inh, TcdB inh) | GFP chromo cs inconclusive
Cc1cc(=O)n(-c2ccccc2Cl)[nH]1	RecA splice inh 87 (no result: BioA inh) | GFP chromo cs 18
O=C(N[C@H]1CC[C@H](CCn2cc(-c3cccnc3)nn2)O[C@H]1CO)c1ccccc1F	none (no result: Mtb UGM inh, Rv3671c inh, FadD28 FP inh, RecA splice inh)
O=C1C=C(Nc2ccc(O)cc2)C(=O)c2ccccc21	RecA splice inh 73 | GFP chromo cs 3.6
Cc1ccccc1-c1cc(=O)c2c(O)cccc2o1	none
CCOc1cc(CNc2ccc(O)cc2)ccc1OCc1ccc(Cl)cc1Cl	RecA splice inh 39.7 (no result: TcdB inh) | GFP chromo cs inactive
CN(C)CCOc1ccc(C(C)(C)c2ccccc2)cc1	none (no result: BioA inh)
COC(=O)c1ccccc1NC(=S)NC(=O)c1ccc(C)cc1	RecA splice inh 36.5 (no result: BioA inh) | GFP chromo cs 0.495
O=S(=O)(Nc1cc(Sc2cccc3cccnc23)c(O)c2ccccc12)c1ccc(F)cc1	none (no result: BioA inh, FadD28 FP inh)
Cc1ccc(-c2nc(CN3CCCC(C(=O)N4CCOCC4)C3)c(C)o2)cc1 (stereo unspecified)	RecA splice inh 44 | GFP chromo cs inactive
O=C([C@H]1[C@H](CO)[C@H]2Cn3c(ccc(-c4cccnc4)c3=O)[C@@H]1N2CCC(F)(F)F)N1CCCCC1	none (no result: Mtb UGM inh, Rv3671c inh, FadD28 FP inh, RecA splice inh)
COc1ccc(S(=O)(=O)Nc2cc(SCC(=O)O)c(O)c3ccccc23)cc1	RecA splice inh 96 | GFP chromo cs 0.65
CCOc1ccccc1N1CCN(C(=O)c2ccc(-c3ccc(OC(C)=O)cc3)cc2)CC1	RecA splice inh 31 | GFP chromo cs inactive
CC(C)(C)c1cnnn1-c1ccc(C(=O)CCl)cc1	RecA splice inh 74.7 (no result: TcdB inh) | GFP chromo cs 5.87
CN1c2ccc(-c3ccccc3)cc2[C@@H]2[C@@H](CCN2C(=O)Cc2cccnc2)[C@H]1CO	none (no result: Mtb UGM inh, BioA inh, Rv3671c inh, FadD28 FP inh, RecA splice inh)
CN(C[C@@H]1N[C@H](CO)[C@@H]1c1ccc(C#CCC2CCCC2)cc1)S(C)(=O)=O	none (no result: Mtb UGM inh, BioA inh, Rv3671c inh, FadD28 FP inh, RecA splice inh)
O=C(NCC1CCCCC1)[C@H]1[C@H](CO)[C@H]2Cn3c(ccc(C4=CCCCC4)c3=O)[C@@H]1N2	none (no result: Mtb UGM inh, Rv3671c inh, FadD28 FP inh, RecA splice inh)
CC(NC(=O)/C(C#N)=C/c1ccco1)c1ccccc1 (stereo unspecified)	none
Cc1ccc(Nc2cc(C)nn2-c2nc(C)cc(C)n2)cc1	none (no result: TcdB inh)
COc1ccc(/C=C2\Oc3cc(OCC(=O)N4CCC[C@H]4C(=O)O)ccc3C2=O)c(OC)c1	none (no result: TcdB inh)
CC(=O)Oc1cccc2c1C(=O)c1c(OC(C)=O)cc(C(=O)O)cc1C2=O	none
CCCc1cn(CC[C@H]2CC[C@H](NS(=O)(=O)c3ccccc3Cl)[C@@H](CO)O2)nn1	none (no result: Mtb UGM inh, Rv3671c inh, FadD28 FP inh, RecA splice inh)
O=C(NC1(O)C(=O)c2ccccc2C1=O)c1ccccc1	RecA splice inh 50.1 (no result: BioA inh, TcdB inh) | GFP chromo cs 15.5
CC(C)Cc1ccc([C@H](C)C(=O)O)cc1	none
O=C1C(Cl)=C(N2CCOCC2)C(=O)N1c1cccc(C(F)(F)F)c1	RecA splice inh 90.5 | GFP chromo cs 2.56
O=[N+]([O-])c1cc([N+](=O)[O-])c2c(=Nc3ccccc3)n(-c3ccccc3)n(O)c2c1	RecA splice inh 74 (no result: BioA inh) | GFP chromo cs 4.1
O=C(COC(=O)C1CC(=O)N(Cc2ccco2)C1)c1ccc(OC(=O)c2ccco2)cc1 (stereo unspecified)	RecA splice inh 35.4 (no result: TcdB inh) | GFP chromo cs inactive
CSCCC1C(C#N)=C(N)Oc2n[nH]c(-c3cccs3)c21 (stereo unspecified)	RecA splice inh 85 (no result: TcdB inh) | GFP chromo cs 9.1
C[C@@H]1CN([C@@H](C)CO)C(=O)c2cccc(NC(=O)c3ccc(-c4nccs4)cc3)c2O[C@@H]1CN(C)S(=O)(=O)c1ccc(Cl)cc1	none (no result: Mtb UGM inh, Rv3671c inh, FadD28 FP inh, RecA splice inh)
COc1ccc(OC)c(N(C(=O)c2snc(C(N)=O)c2N)C(C(=O)NCc2ccccc2)c2ccc(O)cc2)c1 (stereo unspecified)	none
N=c1c2c(-c3ccccc3)c(-c3ccccc3)n(Cc3ccco3)c2ncn1Cc1ccccc1	RecA splice inh 59 (no result: TcdB inh) | GFP chromo cs 5.2
CCc1nnc(N/N=C/c2cc(Br)c(O)cc2O)n1N	RecA splice inh 40 | GFP chromo cs 32
O=C(Nc1ccccc1)N[C@@H]1CC[C@H](CCn2cc(-c3ccccc3F)nn2)O[C@H]1CO	none (no result: Mtb UGM inh, BioA inh, Rv3671c inh, FadD28 FP inh, RecA splice inh)
CN(C)CC#Cc1cccc(-c2nc(C(=O)O)cc3c2[C@H](CCO)N(S(=O)C(C)(C)C)C3)c1 (stereo partly specified)	none (no result: Mtb UGM inh, Rv3671c inh, FadD28 FP inh, RecA splice inh)
CCOC(=O)C/C(C)=N/NC(=O)COc1ccccc1C	RecA splice inh 61.9 | GFP chromo cs 12.9
O=C1C(Cl)=C(Nc2ccc(O)cc2)C(=O)c2ccccc21	RecA splice inh 95 (no result: BioA inh) | GFP chromo cs 2.5
Cc1ccc(C)c(Sc2ccc(NC(=O)CCl)cc2)c1	RecA splice inh 91 (no result: BioA inh, FadD28 FP inh) | GFP chromo cs 7
C[C@H](CO)N1C[C@H](C)[C@H](CN(C)CC2CC2)Oc2cc(-c3cccc(F)c3)ccc2S1(=O)=O	none (no result: Mtb UGM inh, Rv3671c inh, FadD28 FP inh, RecA splice inh)
N#C/C(=C\c1c(Cl)cccc1Cl)c1nn(-c2ccccc2)c(-n2cccc2)c1C#N	none
Oc1c(C=NCc2ccc(F)cc2)[nH]c2ccc(Br)c(Cl)c12	RecA splice inh 43 (no result: BioA inh, FadD28 FP inh, TcdB inh) | GFP chromo cs 6.1
COc1ccc2c3c([nH]c2c1)[C@@H](CO)N(Cc1nccs1)CC31CN(C(=O)C2CCC2)C1	none (no result: Mtb UGM inh, BioA inh, Rv3671c inh, FadD28 FP inh, RecA splice inh)
CN1c2ccc(-c3cccc(F)c3)cc2[C@@H]2[C@@H](CCN2C(=O)C2CC2)[C@H]1CO	none (no result: Mtb UGM inh, Rv3671c inh, FadD28 FP inh, RecA splice inh)
Cc1[nH][nH]c(=O)c1C(c1ccc(-c2ccccc2C(=O)O)o1)c1c(C)[nH][nH]c1=O	RecA splice inh 96.1 (no result: BioA inh) | GFP chromo cs 0.493
CC1=C(C(=O)OC(C)C)C2(O)C(=O)c3ccccc3C2(O)N1 (stereo unspecified)	RecA splice inh 32 (no result: TcdB inh) | GFP chromo cs 27
CC(C)CC1C(C#N)=C(N)Oc2n[nH]c(-c3cccs3)c21 (stereo unspecified)	RecA splice inh 86 (no result: TcdB inh) | GFP chromo cs inactive
Cc1cc(=O)n(-c2ccc(O)cc2)[nH]1	RecA splice inh 97 (no result: TcdB inh) | GFP chromo cs 2.2
CCOC(=O)c1cnc(N)nc1C(F)(F)F	RecA splice inh 60.8 (no result: BioA inh) | GFP chromo cs inactive
CC(=O)NC1=NN(c2ccccc2)C(=O)C1	RecA splice inh 82 (no result: TcdB inh) | GFP chromo cs 36
Nc1cc2nn(-c3ccccc3)nc2cc1Cl	RecA splice inh 63 (no result: Mtb UGM inh, BioA inh, Rv3671c inh) | GFP chromo cs 37
